From PubChem BioAssay (NCI)
About 83,000 compounds went through this panel and 20% of them were active in at least one assay; those are over-represented in the sample as a whole.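 48-hour exposure, single concentration, 96-well plates; percent growth endpoint where 0 means no net growth. Active: below 10.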 A number with no mark means an inactive call. Activity calls are given as the source filed them.

How the values were obtained:
Experiment in all cases: NCI-60 one-dose screen, 48 h (100 = growth as untreated, 0 = no growth, -100 = all killed)
Details in all cases: 10 µM unless noted
SR leukemia = system: SR leukemia
RPMI-8226 leukemia = system: RPMI-8226 leukemia
OVCAR-8 ovarian = system: OVCAR-8 ovarian
OVCAR-5 ovarian = system: OVCAR-5 ovarian
OVCAR-4 ovarian = system: OVCAR-4 ovarian
SK-OV-3 ovarian = system: SK-OV-3 ovarian
OVCAR-3 ovarian = system: OVCAR-3 ovarian
HS 578T breast = system: HS 578T breast
NCI/ADR-RES ovarian = system: NCI/ADR-RES ovarian
T-47D breast = system: T-47D breast
BT-549 breast = system: BT-549 breast
MDA-MB-435 melanoma = system: MDA-MB-435 melanoma
SW-620 colon = system: SW-620 colon
MCF7 breast = system: MCF7 breast
HCT-116 colon = system: HCT-116 colon
HCC-2998 colon = system: HCC-2998 colon
KM12 colon = system: KM12 colon

Row | SMILES | growth (SR leukemia) | growth (RPMI-8226 leukemia) | growth (OVCAR-8 ovarian) | growth (OVCAR-5 ovarian) | growth (OVCAR-4 ovarian) | growth (SK-OV-3 ovarian) | growth (OVCAR-3 ovarian) | growth (HS 578T breast) | growth (NCI/ADR-RES ovarian) | growth (T-47D breast) | growth (BT-549 breast) | growth (MDA-MB-435 melanoma) | growth (SW-620 colon) | growth (MCF7 breast) | growth (HCT-116 colon) | growth (HCC-2998 colon) | growth (KM12 colon)
1 | Cc1ccccc1/C=C/C(=O)c1cccc(OCCCCOc2cccc(C(=O)/C=C/c3ccccc3C)c2)c1 | 74.4% | -6.51% (active) | 97.6% | 103% | 87.1% | 107% | 104% | 106% | 99.1% | 91.4% | 111% | 95% | 94.6% | 41.5% | 41.6% | 93.4% | 96.7%
2 | O=C(OC(CO)C(=O)NC12CC3CC(CC(C3)C1)C2)c1ccc(Cl)cc1 (stereo not given) | 84.7% | 98% | 100% | 96.3% | 101% | 107% | 115% | 99.5% | 107% | 92.8% | 106% | 94.6% | 101% | 91.8% | 90.9% | 113% | 111%
3 | CN1CCN(C(=O)c2ccc(NC(=O)c3cc4c(nn3)NCCN4Cc3cc(Cl)ccc3Cl)cc2)CC1 | 0.181% (active) | 65.3% | 91.1% | 56.4% | 72.8% | 88.4% | 89.8% | 76.9% | 95.7% | 97.3% | 60.1% | 61.4% | 50.6% | 46% | 32% | 99.8% | 21.7%
4 | Cc1c2cnccc2c(C)c2c1c1cc(C#N)ccc1n2C | 0.777% (active) | -22.9% (active) | 6.24% (active) | -15% (active) | -39.4% (active) | -3.17% (active) | -7.57% (active) | -18% (active) | -9.81% (active) | -1.04% (active) | -62% (active) | -57.6% (active) | -0.262% (active) | -12.2% (active) | -22.9% (active) | -68.7% (active) | 2.89% (active)
5 | C=CCn1c(C)nc2ccc(Nc3nc(Nc4ccc5nc(C)n(CC=C)c5c4)c4ccccc4n3)cc21 | -57.2% (active) | -43.3% (active) | -48.6% (active) | 25.1% | -93.3% (active) | -63.7% (active) | -95.4% (active) | -41.4% (active) | 53.5% | -91% (active) | 72.1% | -78% (active) | -80.5% (active) | -87.9% (active) | -97.8% (active) | -52.7% (active) | -84.8% (active)
6 | CCCC/C=C/[C@@H]1C[C@H]1CCO | 100% | 99.3% | 100% | 89.1% | 107% | 91.8% | 109% | 101% | 104% | 95.9% | 96.8% | 102% | 102% |  | 90.6% | 102% | 
7 | COc1ccc(C2=Nc3c(N)nc(N)nc3NC(c3cccc(Nc4ccnc5cc(C(F)(F)F)ccc45)c3)C2)cc1 (stereo not given) | -3.78% (active) | 18.2% | 75.6% | 116% | 68.9% | 84% | 66.4% | 66.3% | 87.6% | 93% | 107% | 10.1% | 50.4% | 37.7% | 37.9% | 72.2% | 40.4%
8 | CCOC(=O)C#Cc1c(C(=O)OCC)nnn1Cc1ccc([N+](=O)[O-])cc1 | -10.7% (active) | 11.4% | 63.3% | 97.3% | 51.2% | 105% | 7.55% (active) | 91.2% | 96.3% | 23.8% | 80.2% | 75.2% | -40.5% (active) | 6.62% (active) | 43.4% | 81.1% | 92%
9 | Nc1nc(N)c(-c2ccc(Cl)c(Cl)c2)c(CBr)n1 | 62.1% | 80.2% | 75.6% | 55.3% | 107% | 99% | 106% | 91.9% | 58.2% | 91.6% | 59.7% | 49.8% | 42% | 76.7% | 42% | 71.7% | 88.7%
10 | CC(O)(c1ccccc1)C(c1ccccc1)C1CCCCN1 (stereo not given) | 101% | 102% | 101% | 113% | 97.9% | 113% | 105% | 107% | 105% | 94.2% | 35.6% | 99.1% | 103% | 110% | 97.3% | 107% | 104%
11 | CCOC(=O)[C@@H]1CSC(CC)=C(C(=O)O)N1 | -11.1% (active) | -32% (active) | 101% | 107% | 117% | 69.1% | 128% | 109% | 113% | 87.3% | 101% | 109% | 105% | 108% | 94.1% | 111% | 114%
12 | COc1cc2c(cc1OCCCN1CCN(CCCOc3cc4c(cc3OC)C(=O)N3CC(F)(F)C[C@H]3C=N4)CC1)N=C[C@@H]1CC(F)(F)CN1C2=O | 37.5% | 5.91% (active) | 62.2% | 41.2% | 83% | 84.9% | 54.6% | -0.618% (active) | 111% | 34.5% | -7.9% (active) | 69% | -0.878% (active) | 25.5% | 62% | 60.5% | 62.3%
13 | CN(C)CCNC(=O)c1ccc(-c2nc3ccc4[nH]ncc4c3c3c2C2CCC3C2)cc1 (stereo not given) | 1.91% (active) | -5.84% (active) | 20.8% | 96% | 48.6% | 1.15% (active) | 20.9% | 9.56% (active) | 77.7% | 43.6% | 2.26% (active) | 42% | 17.8% | 9.64% (active) | 9.52% (active) | 38.5% | 2.75% (active)
14 | Cn1c(I)c(C#CCO[Si](C)(C)C(C)(C)C)c(=O)[nH]c1=O | -11.3% (active) | 84.8% | 94.8% | 102% | 80% | 105% | 75.4% | 106% | 102% | 61.9% | 97.1% | 97.4% | 11.4% | 88% | 94.6% | 99.7% | 107%
15 | CC(=O)Oc1ccc(/C(=C(\C)c2ccc(Cl)cc2)c2ccc(OCCN3CCCCC3)cc2)cc1 | -27.3% (active) | 9.5% (active) | 57.1% | 75.1% | 57.1% | 54.6% | 66.7% | 52.9% | 50% | 29.8% | 73.5% | -5.9% (active) | 66.7% | 3.38% (active) | 32.4% | -4.12% (active) | 24%
16 | Nc1n[nH]c2cccc(C#Cc3cccc(NC(=O)c4cc(F)cc(C(F)(F)F)c4)c3)c12 | 60.5% | 63.8% | 94.2% | 70.8% | 90.5% | 114% | 80.7% | 36.8% | 93.1% | 67.3% | 79.6% | 71.2% | 62.5% | 68.4% | 29.9% | 70.8% | 83.3%
